# Reference: PubChem BioAssay AID624093 (National Center for Advancing Translational Sciences (NCATS), 2012)
# Records with an inconclusive call do not appear. Unmarked numbers belong to inactive results. The source made the active and inactive calls. Calls come from the whole dose curve; as a rule, active = well fitted inhibition curve with a large enough effect; inconclusive = small, poorly fitted or top-dose-only effect; inactive = flat fitted curve, though single readings scatter.
# Biological target: Dual specificity tyrosine-phosphorylation-regulated kinase 1A (Homo sapiens) (UniProt Q13627)
# Test: Confirmation Assay for Inhibitors of Dyrk1a (Kinase-Glo Assay): KU probe
# Details: Kinase-Glo ATP luminescence; series mostly up to 76.9 µM; activity, negative = inhibition: at the top concentration
# Summary of the method: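 Kinase reaction: Dyrk1A at 5 nM final, ATP 2 uM, DYRKtide peptide 8 uM, 2 h room temperature. Inhibition is detected as retained ATP via luciferase bioluminescence.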
Compound,Potency,"activity, negative = inhibition [%]"
Clc1ccc(CNc2ncncc2-c2ccc3c(c2)OCO3)cc1,26000 nM (active),
Cc1ccc(CNc2ccnc(-c3ccc(N(C)C)cc3)n2)cc1,,1.98
O=C(O)c1ccc(-c2ccc3ncnc(NCC4CCCO4)c3c2)o1 (configuration not stated),20700 nM (active),
Cc1csc(CNc2ncnc3ccc(-c4ccc(C(=O)O)o4)cc23)n1,23200 nM (active),
c1cncc(CNc2ncncc2-c2ccc3c(c2)OCO3)c1,26000 nM (active),
COc1ccc(CNc2ccnc(-c3ccc(N(C)C)cc3)n2)cc1,,-1.18
c1cncc(CNc2ccnc(-c3ccc4cn[nH]c4c3)n2)c1,2070 nM (active),
c1nc(NCC2CCCCO2)c2cc(-c3ccc4c(c3)OCO4)ccc2n1 (configuration not stated),65.4 nM (active),
Cc1csc(CN(C)c2ncnc3ccc(-c4ccc5c(c4)OCO5)cc23)n1,23.2 nM (active),
Cc1c(-c2ccnc(Nc3cc(Br)cc(C(F)(F)F)c3)n2)sc(=O)n1C,130 nM (active),
Clc1ccc(Nc2nccc(-c3ccc4c(c3)OCO4)n2)cc1,519 nM (active),
Cc1ccc(CNc2ccnc(-c3ccc4c(c3)OCO4)n2)cc1,,-13.7
Cc1noc(C)c1-c1nccc(NCc2ccc(Cl)cc2)n1,,-5.84
CN(C)c1ccc(-c2nccc(NCc3ccc(Cl)c(Cl)c3)n2)cc1,,-3.23
CN(CC1CCCCC1)c1ncnc2ccc(-c3ccc4c(c3)OCO4)cc12,1160 nM (active),
c1coc(CNc2ncnc3ccc(-c4ccc5c(c4)OCO5)cc23)c1,104 nM (active),
Brc1ccc(CNc2ccnc(-c3ccc4c(c3)OCO4)n2)cc1Br,,-10.1
